Drawing on PubChem BioAssay (EPA / NIEHS), this text covers outcome and AC50 for seven compounds.

Experiment [1] in a line: ATG_M_32_XSP2: Attagene TRANS-FACTORIAL Multi-Species (XSP2) HepG2 Assay for M19 Transcription Factor (Internal Marker) (AID 2283826). Put shortly: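 HepG2 cells transiently transfected with GAL4-UAS reporter units; XSP2 panel included 3 nM 6-alpha-fluorotestosterone and 1.5 nM norgestrel for androgen receptor stimulation. Reporter mRNA read 24 h post-dosing by RT-PCR/capillary electrophoresis; fitted upward versus DMSO.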

The target in experiment [2] is Cellular tumor antigen p53 (Homo sapiens) (UniProt P04637). Kind of experiment: TOX21_p53_BLA_p5_ratio: Tox21 HCT-116 p53 Agonism Beta-lactamase Assay, Ratio, Phase 5 (AID 2283599). Put shortly:
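HCT-116 cells carrying a p53-inducible beta-lactamase reporter were seeded at 4000 cells/well and dosed after 5 h with compound in DMSO (217-fold dilution). After 16 h at 37C, CCF4-AM substrate was added for 2 h, and the 460/530 nm emission ratio was scored as gain-of-signal versus DMSO.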

Experiment [3] shares this target. Kind of experiment: TOX21_p53_BLA_p4_ratio: Tox21 HCT-116 p53 Agonism Beta-lactamase Assay, Ratio, Phase 4 (AID 2283601). In outline:
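HCT116 cells carrying an inducible beta-lactamase reporter were plated at 4000 cells/well, rested 5 h, then exposed to compounds in DMSO (217-fold dilution) for 16 h at 37C. CCF4-AM substrate was loaded 2 h at room temperature; 460/530 nm emission ratio scored gain-of-signal versus DMSO.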

Experiment [4] concerns the target PGR (gene 5241) (UniProt P06401). Kind of experiment: TOX21_PR_BLA_Followup_Agonist_ratio: Tox21 HEK293 Progesterone Receptor (PR) Agonism Beta-lactamase Follow-Up Assay, Ratio (AID 2283933). Put shortly: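 Ratio-based beta-lactamase reporter signal after 16 hr compound treatment of PR-UAS-bla HEK293T cells at 37C. Substrate loading lasted 2 hr at room temperature.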

Experiment [5] has the same target. Kind of experiment: TOX21_PR_BLA_Followup_Antagonist_ratio: Tox21 HEK293 Progesterone Receptor (PR) Antagonism Beta-lactamase Follow-Up Assay, Ratio (AID 2283934).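 Note: PR-UAS-bla HEK293T cells stimulated with 1 nM R5020 agonist for 16 hr.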 Put shortly: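 Measured in PR-UAS-bla HEK293T cells co-treated with compound and 1 nM promegestone for 16 hr; beta-lactamase ratio read after 2 h FRET substrate loading, with parallel CellTiter-Glo cytotoxicity.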

The nature of experiment [6]: TOX21_PR_BLA_Followup_Agonist_viability: Viability Assessment in the Tox21 HEK293 Progesterone Receptor (PR) Agonism Beta-lactamase Follow-Up Assay (AID 2283935).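 Note: signal loss means lower viability so actives are cytotoxic.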 In outline: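 Viability is read as CellTiter-Glo luminescence, where loss of signal indicates cytotoxicity. The cells are PR-UAS-bla HEK293T given compounds for 16 hr at 37C and 5% CO2, in the same wells used for the bla readout.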

For experiment [7], the target named is PGR (gene 5241) (UniProt P06401). Kind of experiment: TOX21_PR_LUC_Followup_Agonist: Tox21 HEK293 Progesterone Receptor (PR) Agonism Luciferase Follow-Up Assay (AID 2283937; active = hit-call score of the fitted dose curve at least 0.9, where 1 is the maximum; inactive = score below 0.9). In outline: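 In HEK293 cells stably expressing PR-A with a luciferase reporter, compounds were incubated 16 h at 37C, and induced luminescence was quantified with ONE-Glo, multiplexed with cell viability.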

For experiment [8] the target is unchanged. Kind of experiment: TOX21_PR_LUC_Followup_Antagonist: Tox21 HEK293 Progesterone Receptor (PR) Antagonism Luciferase Follow-Up Assay (AID 2283938).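 Note: curve fitted upward as signal gain over DMSO baseline despite antagonist label.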 Put shortly:
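HEK293-PR-A-luc cells, 3,000/well, preincubated 5 h at 37C before compound addition in DMSO; 16 h compound exposure at 37C. ONE-Glo luciferase luminescence read after 30 min at room temperature, fitted relative to DMSO baseline.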

A short description of experiment [9]: TOX21_PR_LUC_Followup_Agonist_viability: Viability Assessment in the Tox21 HEK293 Progesterone Receptor (PR) Agonism Luciferase Follow-Up Assay (AID 2283941).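 Note: loss of signal means cytotoxicity so actives lower viability.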 In outline: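 Seeding: HEK293-PR-A-luc, 3,000 cells/well, 5 h at 37C. Treatment: compound in DMSO, 16 h, 37C. Read: CellTiter-Glo ATP luminescence, signal loss taken as lower viability.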
For experiment [10], the target named is Thyroid hormone receptor alpha (Rattus norvegicus) + Thyroid hormone receptor beta (Rattus norvegicus) (UniProt P18113+P63059). Kind of experiment: TOX21_TR_LUC_GH3_Agonist_Followup: Tox21 GH3 Thyroid Hormone Receptor Agonism Luciferase Follow-Up Assay (AID 2283939). In outline: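 Agonist-mode confirmatory run: 15 concentrations (5 nM to 92 uM final) on GH3 rat pituitary cells, 24 h at 37C/5% CO2, T3 as positive control. Luminescence read with ONE-Glo after 30 min.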

In the next experiment the target is THRA (gene 7067) (UniProt P10827). Kind of experiment: TOX21_TRA_COA_Agonist_Followup_ratio: Tox21 Thyroid Hormone Receptor alpha Agonism through Coactivator Recruitment Follow-Up Assay, Ratio (AID 2283948; active = hit-call score of the fitted dose curve at least 0.9, where 1 is the maximum; inactive = score below 0.9). In outline: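 Cell-free TR-FRET: GST-tagged TRα LBD (2.5 nM) with 0.10% BSA and compound, then fluorescein-SRC-2 peptide (200 nM) and Tb-anti-GST antibody (2 nM). Readout 520:495 nm ratio (ex 340 nm), normalized to DMSO (0%) and T3 (100%).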

The target of experiment [11] is THRB (gene 7068) (UniProt P10828). Kind of experiment: TOX21_TRB_BLA_Agonist_Followup_ratio: Tox21 Thyroid Hormone Receptor beta Agonism Beta-lactamase (BLA) Follow-Up Assay, Ratio (AID 2283954). In outline:
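Agonist mode: compounds (11-point, triplicate) incubated 18 h with HEK293T cells carrying GAL4-DBD/human TRβ-LBD and UAS-β-lactamase. Blue/green (460/530 nm) FRET ratio read after 2 h CCF4-AM loading; CellTiter-Glo viability run in the same plates.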

The target is the same in experiment [12]. Kind of experiment: TOX21_TRB_COA_Agonist_Followup_ratio: Tox21 Thyroid Hormone Receptor beta Agonism through Coactivator Recruitment Follow-Up Assay, Ratio (AID 2283963; active = hit-call score of the fitted dose curve at least 0.9, where 1 is the maximum; inactive = score below 0.9). In outline: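 Signal is the 520/495 nm emission ratio (excitation 340 nm), scaled between DMSO-only wells as 0% and T3 wells as 100%. It reflects fluorescein-labeled SRC-2 peptide recruitment to GST-TRβ ligand-binding domain detected via terbium anti-GST antibody.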

Experiment [13] deals with Retinoic acid receptor RXR-alpha (Homo sapiens) (UniProt P19793). Kind of experiment: TOX21_TR_RXR_BLA_Agonist_Followup_ratio: Tox21 Thyroid Hormone Receptor beta Retinoid X Receptor alpha (RXRa) Agonism Beta-lactamase (BLA) Follow-Up Assay, Ratio (AID 2283968). In outline: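 Agonism is scored as an increase in the 460:530 nm beta-lactamase substrate ratio over DMSO in RXRa-UAS-bla HEK293T cells exposed for 16 h to 11 compound concentrations.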

Experiment [14] in a line: TOX21_TR_RXR_BLA_Agonist_Followup_viability: Viability Assessment in the Tox21 Thyroid Hormone Receptor beta Retinoid X Receptor alpha (RXRa) Agonism Beta-lactamase (BLA) Follow-Up Assay (AID 2283970). In outline: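 Luminescent ATP read (CellTiter-Glo) after 16h exposure of RXRa-UAS-bla HEK293T cells at 37C/5% CO2. Activity normalized to DMSO; signal loss scored as reduced viability.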

The nature of experiment [15]: CCTE_Harrill_HTTr_Viability_MCF7: CCTE's 6-hour Cell Viability Assessment for the High-Throughput Transcriptomics (HTTr) Platform, in MCF-7 cells cultured in DMEM + 10% fetal bovine serum, Harrill Lab (AID 2284010; active = hit-call score of the fitted dose curve at least 0.9, where 1 is the maximum; inactive = score below 0.9). Put shortly:
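Eight-point concentration series, six-hour exposure. Propidium iodide exclusion imaged to assess membrane integrity as a cytotoxicity readout; bidirectional fitting was done with DMSO as negative control and activity baseline.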

Experiment [16] is described as follows: CCTE_Harrill_HTTr_Apoptosis_MCF7: CCTE's 6-hour Apoptosis Assessment for the High-Throughput Transcriptomics (HTTr) Platform, in MCF-7 cells cultured in DMEM + 10% fetal bovine serum, Harrill Lab (AID 2284011; active = hit-call score of the fitted dose curve at least 0.9, where 1 is the maximum; inactive = score below 0.9). Put shortly: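 MCF-7 cells in DMEM + 10% FBS exposed 6 h to chemicals over an eight-point dilution series. Caspase-3/7 activation imaged by high-content CellEvent Green staining; fitted bidirectionally versus DMSO.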

Experiment [17] can be described thus: CCTE_Harrill_HTTr_CellCount_MCF7: CCTE's Cell Proliferation Assessment for the High-Throughput Transcriptomics (HTTr) Platform, Harrill Lab (AID 2284012).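 Note: intended direction is loss of nuclei count meaning fewer cells.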 In outline: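 For this full-screen endpoint, MCF-7 cultures received eight compound dilutions for six hours. Well nuclei counts from Hoechst imaging were analyzed relative to DMSO.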

Inconclusive results are not listed. The source made the active and inactive calls. Rule for the calls, unless noted: active = hit-call score of the fitted dose curve at least 0.9, where 1 is the maximum; inconclusive = response in the unintended direction; inactive = score below 0.9.

PGR (gene 5241), sequence (P06401 whole entry, looked up): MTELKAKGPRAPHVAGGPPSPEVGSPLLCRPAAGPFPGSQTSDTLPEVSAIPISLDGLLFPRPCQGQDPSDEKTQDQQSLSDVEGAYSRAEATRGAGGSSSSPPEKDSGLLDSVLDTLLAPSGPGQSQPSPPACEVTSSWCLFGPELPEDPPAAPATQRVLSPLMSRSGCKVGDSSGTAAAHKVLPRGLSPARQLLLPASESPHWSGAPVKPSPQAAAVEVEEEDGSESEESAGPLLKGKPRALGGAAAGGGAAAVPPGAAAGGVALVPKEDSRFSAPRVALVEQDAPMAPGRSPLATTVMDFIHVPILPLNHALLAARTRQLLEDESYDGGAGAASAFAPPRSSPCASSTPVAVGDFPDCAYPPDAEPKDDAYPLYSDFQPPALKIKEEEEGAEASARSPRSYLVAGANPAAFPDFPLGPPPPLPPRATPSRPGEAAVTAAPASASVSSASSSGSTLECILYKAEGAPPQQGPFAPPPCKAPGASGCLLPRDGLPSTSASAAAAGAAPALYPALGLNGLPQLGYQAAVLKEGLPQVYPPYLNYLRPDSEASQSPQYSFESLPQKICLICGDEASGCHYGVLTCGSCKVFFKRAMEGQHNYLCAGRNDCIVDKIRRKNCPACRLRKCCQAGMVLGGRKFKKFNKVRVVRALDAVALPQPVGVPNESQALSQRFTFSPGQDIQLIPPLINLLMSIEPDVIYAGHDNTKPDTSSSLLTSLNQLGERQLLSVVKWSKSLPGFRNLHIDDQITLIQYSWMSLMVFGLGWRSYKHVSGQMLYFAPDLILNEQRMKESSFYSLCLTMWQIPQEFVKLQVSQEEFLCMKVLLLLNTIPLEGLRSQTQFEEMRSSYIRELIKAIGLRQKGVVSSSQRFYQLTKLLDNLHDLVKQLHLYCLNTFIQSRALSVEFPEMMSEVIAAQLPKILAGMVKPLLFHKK
Cellular tumor antigen p53 (Homo sapiens), sequence (P04637 whole entry, looked up): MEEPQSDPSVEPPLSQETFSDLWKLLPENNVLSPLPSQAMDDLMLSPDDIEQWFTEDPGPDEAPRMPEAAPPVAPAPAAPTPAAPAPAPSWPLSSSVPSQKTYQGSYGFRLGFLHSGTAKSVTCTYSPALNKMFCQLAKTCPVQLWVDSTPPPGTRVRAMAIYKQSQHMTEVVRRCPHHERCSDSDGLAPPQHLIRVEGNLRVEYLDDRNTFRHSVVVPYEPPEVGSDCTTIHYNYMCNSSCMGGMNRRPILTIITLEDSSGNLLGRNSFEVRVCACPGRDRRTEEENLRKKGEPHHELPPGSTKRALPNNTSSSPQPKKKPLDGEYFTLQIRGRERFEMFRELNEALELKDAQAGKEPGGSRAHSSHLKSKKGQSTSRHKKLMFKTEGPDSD
THRB (gene 7068), sequence (P10828 whole entry, looked up, the tested form may be a part): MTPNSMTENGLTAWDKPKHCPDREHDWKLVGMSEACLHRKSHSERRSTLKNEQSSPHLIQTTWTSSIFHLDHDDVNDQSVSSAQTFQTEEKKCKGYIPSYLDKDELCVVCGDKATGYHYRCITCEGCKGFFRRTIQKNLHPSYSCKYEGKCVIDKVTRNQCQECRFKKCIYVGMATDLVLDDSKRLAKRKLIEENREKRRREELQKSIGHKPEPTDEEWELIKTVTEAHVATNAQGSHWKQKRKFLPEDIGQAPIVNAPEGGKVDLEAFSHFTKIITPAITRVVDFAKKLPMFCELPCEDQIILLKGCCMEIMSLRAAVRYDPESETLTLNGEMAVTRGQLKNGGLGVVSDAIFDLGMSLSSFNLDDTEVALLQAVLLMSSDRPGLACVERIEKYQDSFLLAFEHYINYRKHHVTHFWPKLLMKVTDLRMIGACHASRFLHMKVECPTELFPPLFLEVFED
Retinoic acid receptor RXR-alpha (Homo sapiens), sequence (P19793 whole entry, looked up): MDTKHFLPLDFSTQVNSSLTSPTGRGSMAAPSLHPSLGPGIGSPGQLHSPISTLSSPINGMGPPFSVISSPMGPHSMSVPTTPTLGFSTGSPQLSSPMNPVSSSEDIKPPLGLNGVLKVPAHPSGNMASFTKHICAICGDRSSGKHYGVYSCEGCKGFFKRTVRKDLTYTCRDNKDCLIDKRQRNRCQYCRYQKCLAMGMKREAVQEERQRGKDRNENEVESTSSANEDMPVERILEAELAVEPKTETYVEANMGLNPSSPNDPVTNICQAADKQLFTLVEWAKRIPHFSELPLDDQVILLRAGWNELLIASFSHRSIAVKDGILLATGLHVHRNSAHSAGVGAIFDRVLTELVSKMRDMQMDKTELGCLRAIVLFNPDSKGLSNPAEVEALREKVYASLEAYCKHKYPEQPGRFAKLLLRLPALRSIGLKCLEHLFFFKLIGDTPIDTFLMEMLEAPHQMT
Thyroid hormone receptor alpha (Rattus norvegicus) + Thyroid hormone receptor beta (Rattus norvegicus), sequence (P63059 whole entry, looked up): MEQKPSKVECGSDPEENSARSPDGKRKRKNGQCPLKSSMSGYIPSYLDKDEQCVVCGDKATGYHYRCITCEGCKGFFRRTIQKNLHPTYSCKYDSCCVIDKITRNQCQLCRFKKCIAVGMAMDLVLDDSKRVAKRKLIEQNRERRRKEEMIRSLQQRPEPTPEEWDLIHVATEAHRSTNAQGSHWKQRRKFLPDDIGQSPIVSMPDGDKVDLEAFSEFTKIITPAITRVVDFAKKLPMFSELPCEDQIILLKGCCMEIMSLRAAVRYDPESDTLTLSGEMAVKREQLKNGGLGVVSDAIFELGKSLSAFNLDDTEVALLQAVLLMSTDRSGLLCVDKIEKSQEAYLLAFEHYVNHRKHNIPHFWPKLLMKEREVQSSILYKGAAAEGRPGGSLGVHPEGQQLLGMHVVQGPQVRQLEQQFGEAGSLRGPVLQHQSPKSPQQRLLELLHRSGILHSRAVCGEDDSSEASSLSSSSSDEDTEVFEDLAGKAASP
Thyroid hormone receptor alpha (Rattus norvegicus) + Thyroid hormone receptor beta (Rattus norvegicus), sequence (P18113 whole entry, looked up): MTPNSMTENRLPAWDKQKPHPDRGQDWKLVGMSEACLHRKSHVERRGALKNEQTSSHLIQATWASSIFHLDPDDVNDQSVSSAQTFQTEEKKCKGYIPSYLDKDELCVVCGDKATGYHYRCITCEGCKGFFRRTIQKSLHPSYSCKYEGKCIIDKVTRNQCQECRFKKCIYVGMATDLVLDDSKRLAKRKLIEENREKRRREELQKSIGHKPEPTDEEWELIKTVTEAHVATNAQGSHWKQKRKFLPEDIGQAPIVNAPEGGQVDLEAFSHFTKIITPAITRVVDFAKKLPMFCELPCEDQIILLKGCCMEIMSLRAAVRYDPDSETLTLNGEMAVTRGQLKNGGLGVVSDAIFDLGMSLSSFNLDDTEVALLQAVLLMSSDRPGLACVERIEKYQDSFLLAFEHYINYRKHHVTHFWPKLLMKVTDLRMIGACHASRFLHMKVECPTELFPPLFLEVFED
THRA (gene 7067), sequence (P10827 whole entry, looked up, the tested form may be a part): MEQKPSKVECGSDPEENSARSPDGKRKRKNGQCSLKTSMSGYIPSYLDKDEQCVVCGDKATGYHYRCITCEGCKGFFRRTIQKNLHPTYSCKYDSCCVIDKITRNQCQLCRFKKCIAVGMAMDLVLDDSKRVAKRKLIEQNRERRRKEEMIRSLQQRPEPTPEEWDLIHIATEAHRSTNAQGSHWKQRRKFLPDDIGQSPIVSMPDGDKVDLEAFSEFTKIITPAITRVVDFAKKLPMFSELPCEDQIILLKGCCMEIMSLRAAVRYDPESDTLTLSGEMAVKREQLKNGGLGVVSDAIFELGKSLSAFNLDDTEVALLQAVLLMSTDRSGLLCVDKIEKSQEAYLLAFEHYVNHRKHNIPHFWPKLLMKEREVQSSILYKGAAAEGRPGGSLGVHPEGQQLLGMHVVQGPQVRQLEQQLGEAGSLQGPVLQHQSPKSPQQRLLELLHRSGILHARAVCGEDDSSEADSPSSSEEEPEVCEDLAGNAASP

As for `c1ccc(B(c2ccccc2)c2ccccc2)cc1`, the compound was classed as inactive in experiment [1].

For the compound `CCCCCCCCCC(=O)O[C@H]1CC[C@H]2[C@@H]3CCC4=CC(=O)CC[C@]4(C)[C@H]3CC[C@]12C`, the outcome in experiment [2] and in experiment [3] was inactive.

Take `ClC(Cl)C(Cl)Cl`: the result in experiment [2] and in experiment [3] was inactive.

What is called AC50 is the midpoint of the concentration-response curve, whichever way the signal moves. As for `CCC(=O)O[C@@H]1C=C2CCC3C(CCC4(C)C3CC[C@@H]4OC(=O)CC)C2CC1` (some centres not stated), the AC50 with PGR (gene 5241) [4] was 4.48 µM (active); with PGR (gene 5241) [7] it was 0.165 µM (active). Also, the result (in the experiment with PGR (gene 5241) [5]; in experiment [6]; with PGR (gene 5241) [8]; in [9]) was inactive.

Regarding `O=C(O)CCCCCCNC1c2ccccc2CCc2ccccc21`, the result (in experiment [3]; in experiment [10]; with THRB (gene 7068) [11]; in [13]; in [14]) was inactive. Further, the results for the AC50 with THRA (gene 7067) and with THRB (gene 7068) [12] were 23.8 µM (active) and 13.2 µM (active), respectively.

As for `Oc1ccccc1Cc1ccccc1O`, the compound was called inactive in experiment [1].

Consider `O=C(O)CCCOC(=O)c1ccccc1C(=O)O`, for which the result in [15], in [16] and in experiment [17] was inactive.
